Inconclusive results are not listed. A call without a number means that no potency is given here. Calls of active or inactive are those of the source. Calls follow the shape of the dose curve; as a rule, active = well fitted inhibition curve with a large enough effect in the repeat runs; inconclusive = weak or mixed curves; inactive = no such curve, though single readings can be large or run the other way. Where a SMILES comes first, the peptide text is derived from it. [ ]: non-standard residue; d: D form. pGlu = O=C1CC[C@@H](C(=O)O)N1
Potency is read from the fitted curve at half-maximal effect.

The assay deals with Cytochrome P450 1A2 (Homo sapiens) (UniProt P05177). In words: Cytochrome P450 Family 1 Subfamily A Member 2 (CYP1A2) small molecule antagonists: luciferase reporter qHTS assay (AID 1671199). Also: nearly all actives have a fitted effect of over 50% in size. The settings on record: P450-Glo CYP1A2 enzyme, luciferin luminescence, 1 h; series mostly up to 53 µM. An excerpt: National Center for Advancing Translational Sciences [NCATS]
Cytochrome P450 1A2 (Homo sapiens), sequence (P05177 whole entry, looked up): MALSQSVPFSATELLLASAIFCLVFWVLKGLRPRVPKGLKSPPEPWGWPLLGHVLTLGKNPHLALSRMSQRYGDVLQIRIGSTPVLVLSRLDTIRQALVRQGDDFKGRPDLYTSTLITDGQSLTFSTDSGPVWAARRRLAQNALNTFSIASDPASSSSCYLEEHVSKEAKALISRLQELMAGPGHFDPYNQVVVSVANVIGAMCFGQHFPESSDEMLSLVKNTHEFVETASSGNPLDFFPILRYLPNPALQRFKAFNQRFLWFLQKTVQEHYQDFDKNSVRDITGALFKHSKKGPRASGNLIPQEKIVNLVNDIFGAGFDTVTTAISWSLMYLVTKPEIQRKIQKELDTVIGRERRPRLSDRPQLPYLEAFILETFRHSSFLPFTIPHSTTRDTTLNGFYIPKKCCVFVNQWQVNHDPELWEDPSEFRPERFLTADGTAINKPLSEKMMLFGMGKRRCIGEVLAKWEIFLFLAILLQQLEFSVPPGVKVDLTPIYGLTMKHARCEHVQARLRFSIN
U.S. Environmental Protection Agency [EPA]
National Institutes of Environmental Health Sciences [NIEHS]
National Toxicology Program [NTP]
U.S. Food and Drug Administration [FDA]
Cytochrome P450 (CYP) enzymes are membrane-bound hemeproteins that play a key role in metabolism of drugs and xenobiotics. Evaluation of the effect of chemicals on CYP isozymes is useful to minimize the adverse drug reactions and toxicities in drug development process. Tox21 chemicals were tested for their effect on CYP enzyme activities by using P450-Glo (TM) screening systems (Promega Corporation, Madison, WI). These systems provide a luminescent method containing proluciferin substrates and are converted to luciferin products by CYP isozymes. The luciferin products formed are detected with a luciferin detection reagent, and the amount of light produced is proportional to CYP activity. P450-Glo (TM) CYP1A2 screening system (Catalog. No. V9770) was used to detect the compounds that interfere in CYP1A2 activity. The positive control compound used for CYP1A2 assay is furafylline (Sigma-Aldrich, St. Louis, MO).
Tox21 Assay Protocol Summary:
Two ul of enzyme-substrate mix was dispensed into medium binding white/solid 1536-well plates (Greiner Bio-One North America Inc., Monroe, NC) using a BioRaptr Flying Reagent Dispenser (FRD, Beckman Coulter, Brea, CA). Compounds dissolved in DMSO and positive control (furafyllline) were transferred to the assay plates at 23 nl using a Pintool station (Wako, San Diego, CA). The assay plates were incubated at room temperature for 10 min. Then 2 ul of NADPH regeneration solution was added to each well of the assay plates using an FRD and incubated at room temperature for 1 h. The reaction was stopped by adding 4 ul of detection reagent using an FRD and after 20 min incubation at room temperature the luminescence signal was measured using a ViewLux plate reader (Perkin Elmer, Shelton, CT). Data were expressed as relative luminescence units.
A general note: Reporter assays use an easily measured gene product as a stand-in for the process of interest.
`C[N+]1(C)CCCC(OC(=O)C(O)(c2ccccc2)c2ccccc2)C1` (stereo not given): the Potency result is “inactive”. The figure for `CCOC(=O)c1cnc2c(cnn2CC)c1NN=C(C)C` is 2.04 µM (active); for `CCCCOCCOC(=O)COc1cc(Cl)c(Cl)cc1Cl` it is 39.9 µM (active). Regarding `C=CCOCC(O)CO` (stereo not given), the Potency entry was “inactive”.

`CC[N+](CC)(CC(=O)Nc1c(C)cccc1C)Cc1ccccc1` (tested in a mixture with another compound): the Potency entry was “inactive”. Regarding `O=C(O)CCCC[P+](c1ccccc1)(c1ccccc1)c1ccccc1`, the Potency result was “inactive”. The value for `CCOC(=O)CCC(=O)OCC` was “inactive”; that for `CCNC(=O)[C@@H]1CCCN1C(=O)[C@H](CCCN=C(N)N)NC(=O)[C@H](CC(C)C)NC(=O)CNC(=O)[C@H](Cc1ccc(O)cc1)NC(=O)[C@H](CO)NC(=O)[C@H](Cc1c[nH]c2ccccc12)NC(=O)[C@H](Cc1cnc[nH]1)NC(=O)[C@@H]1CCC(=O)N1` ([pGlu]HWSYGLRP-NHEt) was “inactive”. In the case of `O=C(O)Cc1csc(-c2ccc(Cl)cc2)n1`, the Potency result was “inactive”. The value for `CN(C)[C@@H]1C(=O)C(C(=O)NCN2CCCC2)=C(O)[C@@]2(O)C(=O)C3=C(O)c4c(O)cccc4[C@@](C)(O)C3C[C@@H]12` (stereo not given in full) was 17.4 µM (active); that for `COc1c(N2CCNC(C)C2)c(F)cc2c(=O)c(C(=O)O)cn(C3CC3)c12` (stereo not given) was “inactive”; that for `CC(C)CCCO` was “inactive”.

For `C1CCC2(CCCCO2)OC1`, the Potency result was “inactive”.

With `C=C(C)C(=O)OCCOCCOCCOCCOC(=O)C(=C)C`, the Potency was 63.3 µM (active). With `O=[N+]([O-])c1ccc(/C=N\O)o1`, the Potency was 27.5 µM (active). The entry for `[K+]` is “inactive”; for `Cc1onc(-c2c(Cl)cccc2Cl)c1C(=O)Cl` it is “inactive”; for `CCCCOC(=O)CCC(C)=O` it is “inactive”. The entry for `Nc1ccn([C@@H]2O[C@H](CO)[C@@H](O)C2O)c(=O)n1` (stereo not given in full) is “inactive”.

For `[O-][n+]1cccc(CO)c1`, the Potency entry is “inactive”.

Regarding `CNC(=O)Nc1ccc(Cl)c(Cl)c1`, the Potency is 5.03 µM (active). The entry for `COc1ccc2cc1Oc1cc3c(cc1OC)CC[N+](C)(C)[C@H]3Cc1ccc(cc1)Oc1c(OC)c(OC)cc3c1[C@@H](C2)[N+](C)(C)CC3` is “inactive”; for `Nc1ccncc1N` it is “inactive”; for `CCOC(=O)COC(=O)c1ccccc1C(=O)OCC` it is 7.96 µM (active). The entry for `CC1=NN(c2cc(S(=O)(=O)O)ccc2Cl)C(=O)C1N=Nc1ccccc1` (stereo not given) is “inactive”.

For `CC(=O)Oc1cccc(C)c1`, the Potency entry is “inactive”. Turning to `O=C(O)CC(C(=O)O)S(=O)(=O)O` (stereo not given), the Potency is 31.7 µM (active). The entry for `COCCOCC(OC)OC` is “inactive”. The entry for `CCOC(=O)OC(C)OC1=C(C(=O)Nc2ccccn2)N(C)S(=O)(=O)c2ccccc21` (stereo not given) is “inactive”; for `C=C(C)C(=O)OCC1CCCO1` (stereo not given) it is “inactive”. The entry for `CC(=O)N[C@H]1[C@H]([C@H](O)[C@H](O)CO)OC(C(=O)O)=C[C@@H]1N=C(N)N` is “inactive”; for `CCO[Si](OCC)(OCC)c1ccccc1` it is “inactive”.

Regarding `Nc1c2c(nc3c1CCC3)CCCC2`, the Potency entry was “inactive”. The entry for `Clc1cc(Cl)cc(Cl)c1` is “inactive”; for `CC(CC=O)CC(C)(C)C` (stereo not given) it is “inactive”; for `CC(C(=O)O)c1cccc(Oc2ccccc2)c1` (stereo not given) it is “inactive”. The figure for `CC(=O)c1ccc2ccccc2c1` is 7.96 µM (active); for `CC(COc1ccccc1)NN` (stereo not given) it is “inactive”; for `Cc1ccnc(NS(=O)(=O)c2ccc(N)cc2)n1` it is “inactive”. On to `CCCC(=O)O[C@]1(C(=O)CC)CC[C@H]2[C@@H]3CCC4=CC(=O)CC[C@]4(C)[C@H]3[C@@H](O)C[C@@]21C`, for which the Potency entry was “inactive”.
